# Assay outcomes: PubChem, National Center for Advancing Translational Sciences (NCATS)
# FLuc counter – qHTS profiling assay for firefly luciferase inhibitor/activator using purifed enzyme and Km concentrations of substrates (counterscreen for miR-21 project) | Luciferin 4-monooxygenase (Photinus pyralis), P08659 | purified FLuc, Km substrates, luminescence inhibition | Potency, µM (series often up to 57.5 µM), most hits filed as inhibitors | 360,000 tested, 6.9% active | AID 588342, 2011; also: nearly all actives have a fitted effect of over 55% in size
# Target sequence (P08659 whole entry, looked up): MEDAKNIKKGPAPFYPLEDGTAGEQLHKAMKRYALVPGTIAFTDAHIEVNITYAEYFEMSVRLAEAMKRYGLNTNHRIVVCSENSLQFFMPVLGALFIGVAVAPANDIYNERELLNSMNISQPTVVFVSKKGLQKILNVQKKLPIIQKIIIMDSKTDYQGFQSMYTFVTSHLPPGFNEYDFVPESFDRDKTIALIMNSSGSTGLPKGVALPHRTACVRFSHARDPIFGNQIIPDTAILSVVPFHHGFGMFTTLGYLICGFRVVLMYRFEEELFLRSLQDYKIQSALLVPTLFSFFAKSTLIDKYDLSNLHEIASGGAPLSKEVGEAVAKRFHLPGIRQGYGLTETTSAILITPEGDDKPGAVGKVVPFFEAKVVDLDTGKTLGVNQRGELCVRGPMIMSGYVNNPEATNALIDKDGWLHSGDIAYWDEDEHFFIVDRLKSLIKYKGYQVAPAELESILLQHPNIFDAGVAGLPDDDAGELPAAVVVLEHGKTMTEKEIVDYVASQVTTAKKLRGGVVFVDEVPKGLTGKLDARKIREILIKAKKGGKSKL
#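 Biochemical qHTS of compounds, final roughly 60 µM downward over six points, against 10 nM purified firefly luciferase using Km concentrations of substrates (10 uM D-luciferin, 10 uM ATP) in Tris acetate pH 7.5 buffer; luminescence output.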
# KinaseGlo FLuc – Counterscreen for Luciferase (Kinase-Glo TM) Inhibition | Kinase-Glo luciferase, ATP luminescence, 8 min | Potency, µM (series often up to 38.3 µM), hits mostly inhibitors | 200,000 tested, 0.28% active | AID 1379, 2008; also: nearly all actives have a fitted effect of over 60% in size
#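 Kinase-Glo luciferase light output from ATP and luciferin was measured with 10 uM ATP, within the enzyme's linear range. Buffer: 50 mM imidazole pH 7.2, 50 mM KCl, 7 mM MgCl2, 0.01% Tween 20, 0.05% BSA; luminescence read after 8 min at ambient temperature.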
# Rab9 prom act – qHTS Assay for Rab9 Promoter Activators; Huh7 Rab9 promoter-luciferase reporter, luminescence, 24 h; Potency, µM (highest dose often 9.22 µM), usual class: activators; 320,000 tested, 2.8% active; AID 485297, 2010; also: nearly all actives have a fitted effect of over 60% in size
#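 Huh7 cells stably carrying a Rab9 promoter-luciferase reporter, 1500 cells per well in OP-MEM I with 10% FBS, treated with compound 24 hours at 37C. Luciferase activity read by luminescence after 10 minutes with Amplite reagent.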
# ELG1 genotoxic – qHTS screen for small molecules that induce genotoxicity in human embryonic kidney (HEK293T) cells expressing luciferase-tagged ELG1; HEK293T ELG1-luciferase reporter, luminescence, 16 h; Potency, µM (series often up to 46 µM), most hits filed as activators; 330,000 tested, 1.3% active; AID 504466, 2011; also: nearly all actives have a fitted effect of over 60% in size
#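 Luminescence read-out: rising ELG1-luciferase signal, reflecting elevated ELG1 protein under genetic stress, flags genotoxic compounds. Cells were treated for 16 hr at 37 °C before ONE-Glo detection.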
# NPC1 prom act – qHTS Assay for NPC1 Promoter Activators; Huh7 NPC1 promoter luciferase reporter, 24 h; Potency, µM (series often up to 9.22 µM), actives largely listed as activators; 320,000 tested, 2.4% active; AID 485313, 2010; also: nearly all actives have a fitted effect of over 60% in size
#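 Luciferase expression driven by the NPC1 promoter was measured in stably transfected Huh7 cells after a 24 h compound incubation, using a luciferase reagent and a luminescence read.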
# SMN2 splice enh – qHTS Assay for Enhancers of SMN2 Splice Variant Expression. HEK293 SMN2-luciferase splicing reporter, luminescence, 30-36 h. Potency, µM (series often up to 46.1 µM), most hits filed as activators. 210,000 tested, 2.8% active; also: nearly all actives have a fitted effect of over 55% in size
#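 HEK293 cells carry an SMN2 […]–luciferase reporter in which exon 7 inclusion puts luciferase in frame. Cells were plated 10-12 h before compound addition, then incubated 30-36 h at 37C. ONE-Glo luminescence was read; sodium butyrate at 4.5 mM final served as control.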
# A number is an active result; i = inactive; ? = inconclusive; nt = no result given. This is a sample that favours compounds with a hit; in the whole collection about 7.4% have one here. Calls follow the shape of the dose curve; as a rule, active = well fitted curve in the direction sought with a large enough effect; inconclusive = small, poorly fitted or top-dose-only effect, or another doubt; inactive = no such curve, though single readings can be large; an effect the other way counts as inactive or inconclusive.
SMILES,FLuc counter,KinaseGlo FLuc,Rab9 prom act,ELG1 genotoxic,NPC1 prom act,SMN2 splice enh
CC(=O)Nc1nnc(-c2ccc3c(c2)CCCC3)o1,12µM,i,4µM,?,?,?
CC(C)CCNC(=O)N1CCN(S(=O)(=O)c2ccc3c(ccn3C)c2)CC1,i,nt,nt,nt,nt,nt
O=C(Nc1ccon1)c1cc2c(s1)CCCC2,3µM,i,1.1µM,1.3µM,1.4µM,6.3µM
Cc1cc(=O)[nH]c(N/N=C/c2ccccc2C(F)(F)F)n1,i,i,i,i,i,i
CCCC(=O)c1cc(O)c(O)cc1O,nt,nt,nt,nt,nt,i
O=C1S/C(=C\C=C\c2ccco2)C(=O)N1c1ccccc1,?,i,?,i,?,i
Cc1cc(=O)[nH]c(SCC(=O)c2c(N)n(C)c(=O)n(C)c2=O)n1,i,i,i,i,i,i
O=C(CCS(=O)(=O)c1ccccc1)NC12CC3CC(CC(C3)C1)C2,12µM,i,3.55µM,9.2µM,3.16µM,?
COc1ccc(CCNC(=O)Cn2nnc(-c3ccc(N4CCOCC4)cc3)n2)cc1OC,3.01µM,i,?,i,i,?
Clc1ccc(COn2nnc3ccccc32)c(Cl)c1,3.79µM,i,nt,nt,nt,?
O=C(O/N=C1\CCCc2ccccc21)c1cccs1,1.3µM,?,i,i,i,i
O=C(NCc1ccccc1Cl)c1ccc2nc(Cc3ccccc3)oc2c1,i,nt,nt,nt,nt,nt
C/C(=N\NC(=O)c1cccc2ccccc12)c1ccccn1,?,nt,i,?,i,nt
Cc1ccc(OCCC(=O)OC(C)C(=O)Nc2ccc(Cl)cn2)cc1 (stereo not given),i,nt,i,i,i,nt
Cc1ccc(C(=O)NC2CCCC2)s1,i,nt,i,?,i,nt
CCn1c(CCCOc2ccc(Cl)cc2Cl)nnc1SCC(=O)Nc1cc(F)ccc1C,17µM,i,i,i,i,i
Cc1nc2sccn2c(=O)c1S(=O)(=O)NCC1CCN(Cc2ccccc2Cl)CC1,i,nt,i,i,i,nt
Cc1ccc(-c2cc(C(=O)N3CCC(C)CC3)c3ccccc3n2)cc1,4.3µM,nt,i,i,i,nt
CCCN(C(=O)CSc1nnnn1-c1ccccc1OC)C1CCS(=O)(=O)C1 (stereo not given),i,nt,i,i,i,nt
CCN(CC)c1ccc(C=Nc2ccccc2)c(O)c1,4.3µM,i,i,i,i,i
CCOC(=O)C(=NC1CCS(=O)(=O)C1)NNc1ccccc1Cl (stereo not given),16.9µM,nt,i,i,i,nt
Cc1cc(C)c(Cn2c(CCNC(=O)c3ccco3)nc3ccccc32)c(C)c1,i,nt,nt,nt,nt,i
Cc1ccc(C(=O)c2cc3ccccc3o2)cc1C,4.78µM,i,3.55µM,16.4µM,2.24µM,?
COc1ccc(C(=O)O)cc1NC(=S)NC(=O)c1ccc(-c2ccc(Cl)cc2)o1,13.5µM,i,i,i,i,i
O=C(NC(=O)c1ccccc1)Nc1cccc(S(=O)(=O)N2CCCCC2)c1,i,nt,i,i,i,nt
SMILES,FLuc counter,KinaseGlo FLuc,Rab9 prom act,ELG1 genotoxic,NPC1 prom act,SMN2 splice enh
Cn1c(=NC(=O)c2ccccc2[N+](=O)[O-])sc2cccc(F)c21,0.601µM,nt,0.501µM,?,0.562µM,nt
COc1ccc(N(C(=O)c2ccc(C(C)(C)C)cc2)S(=O)(=O)c2ccc(Cl)cc2)cc1,i,nt,nt,nt,nt,i
Nc1nnnn1/N=C/c1ccc(Br)cc1,i,nt,i,?,i,nt
O=C(NCc1ccco1)c1cccn2c(=O)c3cc4ccccc4cc3nc12,i,i,i,?,i,?
Cc1ccc(NC(=O)c2cccc(NC(=O)CCC(=O)O)c2)cc1C,8.5µM,i,i,i,i,i
O=CN/N=C/c1c(O)ccc2ccccc12,i,nt,i,i,i,nt
CC(=O)c1cccc(NC(=O)CSc2ccc(-c3ccco3)nn2)c1,23.9µM,nt,i,i,i,nt
O=C(O)c1cncc(C#Cc2ccccc2)c1,?,nt,i,i,i,nt
CCOC(=O)/C=C/COc1ccccc1[N+](=O)[O-],15.1µM,i,?,i,i,i
O=C(O)Cc1sc(N/N=C\c2ccncc2)nc1-c1ccccc1,15µM,nt,i,i,i,nt
CS(=O)(=O)n1nc(-c2ccc(Cl)cc2)nc1SCc1ccccc1,nt,i,?,15µM,?,i
C=CCOC(=O)Cn1cnc2c(sc3nc(C)cc(C)c32)c1=O,11µM,nt,?,?,?,nt
COc1ccc(CNC(=O)N[C@H](C(=O)O)C(C)C)cc1OC,i,nt,i,i,i,nt
NS(=O)(=O)c1ccc(NC(=O)c2ccccc2Cl)cc1,i,i,i,i,i,i
